We go through 39 compounds from PubChem BioAssay (Tox21).

Molecules are shown by their SMILES. Inconclusive results are not listed. Where a call stands in place of a potency, no number is given. The source made the active and inactive calls. Calls follow the shape of the dose curve; as a rule, active = well fitted cell-killing curve with a large enough effect in the repeat runs; inconclusive = weak or mixed curves, or effect the other way; inactive = flat fitted curve, though single readings scatter.
Potency is read from the fitted curve at half-maximal effect.

A short description of this test: qHTS assay to identify small molecule antagonists of the constitutive androstane receptor (CAR) signaling pathway - cell viability counter screen (AID 1224837). Also: nearly all actives have a fitted effect of over 45% in size. The settings on record: HepG2-CYP2B6-hCAR viability, CellTiter-Fluor, 23 h, co-treated with 50 nM CITCO; series mostly up to 92.4 µM. Put shortly: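 HepG2 cells stably expressing hCAR and a CYP2B6-2.2kb reporter were plated and pre-incubated 4 hr at 37 C/5% CO2, then given compounds at 15 concentrations plus 50 nM CITCO (final). After 23 hr, viability was read by CellTiter-Fluor fluorescence.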
A general note: Quantitative high-throughput screening tests each substance at several concentrations.
Turning to `CCOC(=O)c1ccc(NC(=O)CN2CCCCC2)cc1`, the Potency entry is “inactive”.

For the compound `C[C@@H]1[C@H](O)[C@@H](C)/C=C/C=C\C=C\C=C\C=C\C=C\C=C\[C@H](O[C@@H]2O[C@H](C)[C@@H](O)[C@H](N)[C@@H]2O)C[C@@H]2O[C@](O)(C[C@@H](O)C[C@@H](O)[C@H](O)CC[C@@H](O)C[C@@H](O)CC(=O)O[C@H]1C)C[C@H](O)[C@H]2C(=O)O` (stereo in doubt), the Potency entry was “inactive”.

Consider `CCOc1ncc(F)c(=O)[nH]1`, for which the Potency result was “inactive”.

In the case of `CC1CCC(C(C)CS)CC1S` (centres undefined), the Potency result is “inactive”.

On to `O=CNNC=O`, for which the Potency entry was “inactive”.

Consider `CC[C@H]1OC(=O)[C@H](C)[C@@H](O[C@H]2C[C@@](C)(OC)[C@@H](O)[C@H](C)O2)[C@H](C)[C@@H](O[C@@H]2O[C@H](C)C[C@H](N(C)C)[C@H]2O)[C@](C)(O)C[C@@H](C)/C(=N\OCOCCOC)[C@H](C)[C@@H](O)[C@]1(C)O`, for which the Potency is 14.3 µM (active).

As for `CCN(CC)c1ccc(C(=C2C=CC(=[N+](CC)CC)C=C2)c2ccc(S(=O)(=O)O)cc2S(=O)(=O)[O-])cc1`, the Potency was 27.3 µM (active).

Consider `O=C(/C=C/c1ccc([N+](=O)[O-])cc1)c1ccccc1`, for which the Potency was 68.7 µM (active).

`Nc1nc(-c2ccc([N+](=O)[O-])cc2)cs1`: the Potency result was “inactive”.

For the compound `Cc1oc(=O)oc1COC(=O)[C@@H]1N2C(=O)[C@@H](NC(=O)[C@H](N)c3ccccc3)[C@H]2SC1(C)C`, the Potency result was “inactive”.

As to `CC(C)(C)S`, the Potency entry was “inactive”.

On to `C1=CCC2CC=CC2C1` (centres undefined), for which the Potency result is “inactive”.

For `COc1cc(OC)c2ccc(=O)oc2c1`, the Potency result is “inactive”.

Take `CC(C)C1CCC(C(=O)N[C@H](Cc2ccccc2)C(=O)O)CC1` (some centres undefined): the Potency entry was “inactive”.

Turning to `CCCCCCOC(=O)CCCCC`, the Potency entry was “inactive”.

For the compound `C[C@@H]1C[C@H]2[C@@H]3CCC4=CC(=O)C=C[C@]4(C)[C@@]3(F)[C@@H](O)C[C@]2(C)[C@@]1(O)C(=O)COP(=O)(O)O`, the Potency result was “inactive”.

Take `CO[C@@H]1[C@@H](OC)[C@H](C)[C@@](O)(CC(=O)O)O[C@H]1[C@H](C)[C@H]1O[C@@]2(CC[C@@](C)([C@H]3CC[C@@](C)([C@@H]4O[C@@H]([C@H]5O[C@](C)(O)[C@H](C)C[C@@H]5C)C[C@@H]4OC4C[C@H](OC)[C@@H](OC)[C@H](C)O4)O3)O2)C[C@H](O)[C@H]1C` (some centres undefined): the Potency is 4.73 µM (active).

On to `CCCCCCCCCCCCCCCC(=O)OCC`, for which the Potency entry is “inactive”.

For the compound `CC(C)COC(=O)c1ccc(O)cc1`, the Potency entry is “inactive”.

As to `COc1ccc(C(=O)NCc2ccc(OCCN(C)C)cc2)cc1OC`, the Potency result was “inactive”.

Regarding `CC(=O)NNC(C)=O`, the Potency result is “inactive”.

Turning to `CCC(CO)(CO)CO`, the Potency entry is “inactive”.

Take `COc1ccc(-n2nc(C(F)F)cc2-c2ccc(S(C)=O)cc2)cc1` (centres undefined): the Potency entry was “inactive”.

For `O=C(O)c1cc(Cl)cc(Cl)c1O`, the Potency entry was “inactive”.

With `C=CC(=O)NC(C)C`, the Potency result is “inactive”.

Regarding `CC(=O)OCCC(C)CC(C)(C)C` (centres undefined), the Potency entry was “inactive”.

Regarding `CCCCOC(=O)CCCCC(=O)OCCCC`, the Potency entry was “inactive”.

For `CCCCC(CC)COS(=O)(=O)O` (centres undefined), the Potency result was “inactive”.

With `COC(C)(C)OC`, the Potency entry was “inactive”.

On to `COc1ccc(C2C(=O)c3ccccc3C2=O)cc1`, for which the Potency result is “inactive”.

In the case of `Cc1ccc(S(=O)(=O)NC(=O)NC2CCCCC2)cc1`, the Potency result is “inactive”.

As to `CC1=CC[C@@]23C[C@@H]1C(C)(C)[C@@H]2CC[C@H]3C`, the Potency result is “inactive”.

Turning to `CCCCCCC(O)CCOC(C)=O` (centres undefined), the Potency entry is “inactive”.

Take `CC(=O)C(=O)CC(C)C`: the Potency result was “inactive”.

On to `O=C(O)CCS`, for which the Potency entry was “inactive”.

`CC(=O)c1ccc[nH]1`: the Potency result is “inactive”.

On to `CC(C)(O)CCc1ccccc1`, for which the Potency result is “inactive”.

`COc1ccc(C)cc1`: the Potency result was “inactive”.

On to `CCN(CC)C(=O)N1CCN(C)CC1`, for which the Potency result was “inactive”.
